Screening data as filed in PubChem.
Compounds with a hit are over-represented: about 3.5% of the library has one in this group of screens.
TEAD-YAP inh – TEAD-YAP interaction inhibition; HEK-TIYL cells, TEAD-Gal4/YAP UAS-luciferase luminescence; inhibition, % at 9.12 µM; actives 1.4% (n = 640,000); AID 1259422; in the data active = inhibition above about 32%;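 also: 0% = median of test compound wells and 100% = reference inhibitor wells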
MITF inh – inhibitors of human MITF | O75030 | AlphaScreen MITF homodimerization, bead proximity signal | inhibition, % at 2.6 µM | actives 0.91% (n = 650,000) | AID 1259374; in the data active = inhibition above about 50%;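 also: 0% = vehicle wells with protein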
Target sequence (O75030 whole entry, looked up): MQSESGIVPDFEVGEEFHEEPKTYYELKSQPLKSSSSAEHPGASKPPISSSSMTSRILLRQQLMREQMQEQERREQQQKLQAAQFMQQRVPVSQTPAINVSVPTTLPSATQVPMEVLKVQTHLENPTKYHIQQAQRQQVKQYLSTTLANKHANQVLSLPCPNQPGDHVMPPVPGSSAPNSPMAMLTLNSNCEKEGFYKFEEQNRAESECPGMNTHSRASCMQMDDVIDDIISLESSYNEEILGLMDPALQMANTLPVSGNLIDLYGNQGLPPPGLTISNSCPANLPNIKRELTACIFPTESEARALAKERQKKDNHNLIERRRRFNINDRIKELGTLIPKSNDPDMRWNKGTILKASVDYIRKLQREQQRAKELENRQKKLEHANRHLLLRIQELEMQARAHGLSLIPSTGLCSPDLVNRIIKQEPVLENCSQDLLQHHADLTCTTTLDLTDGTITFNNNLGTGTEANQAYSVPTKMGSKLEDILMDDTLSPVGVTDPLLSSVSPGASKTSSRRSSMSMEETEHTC
FBW7 act – activators of human E3 ligase FBW7; actives 0.13% (n = 650,000); normalized activity (activation), % at 26.1 µM; Q969H0; AlphaScreen FBW7–phospho-cyclin E peptide binding, activator screen; in the data active = normalized activity above about 1.9%;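 also: purified mutant Fbw7 with reduced substrate affinity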
GPR151 activ – activators of human GPR151; Q8TDV0; PathHunter beta-arrestin GPR151 cells, luminescence; activation, % at 11.2 µM; actives 1% (n = 650,000); AID 1508602; in the data active = activation above about 4.9%;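 also: 0% = median of compound wells and 100% = cells with positive control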
GPR151 confirm – confirmation of human GPR151 activators; shares compounds with GPR151 activ; GPR151 PathHunter beta-arrestin cells, luminescence, 90 min; % of EA-reagent control over plate median; activation, % at 11.2 µM; 6,700 tested, under 10 active;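 active = mean percent activation across replicates above the confirmation screen cutoff of 4.91%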
GPR119 ag – counter-screen for GPR151 activators: effect on human GPR119; GPR119 PathHunter beta-arrestin cells, luminescence, 90 min; 0 = compound-well median, 100 = enzyme-acceptor control; actives 0.3% (n = 6,700); activation, % at 11.2 µM; AID 1508611; shares compounds with GPR151 activ;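 active = mean percent activation in the counterscreen above 29.09%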;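 also: counterscreen on off-target GPR119 to flag nonselective hits from the GPR151 activator screen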
* marks the source's active call; other numbers are inactive results.

Results for CN(c1ccccc1)S(=O)(=O)c1ccc(C(=O)OC2CCOC2=O)cc1 (stereo not given) ?
TEAD-YAP inh: -5.2; MITF inh: 3.1; FBW7 act: -0.1; GPR151 activ: 10.9*; GPR151 confirm: -0.3; GPR119 ag: -2.7

What do the screens show for `CC(=O)Nc1ccc(NC(=O)CCc2c(C)nc3c(c(C)nn3C(C)(C)C)c2C)cc1`?
TEAD-YAP inh: -10.0; MITF inh: -11.7; FBW7 act: 0.4; GPR151 activ: -1.0

Results for COC(=O)c1c(NC(=O)CSc2nnc3cc(C)c4ccccc4n23)sc2c1CCCC2 ?
TEAD-YAP inh: -6.1; MITF inh: -8.3; FBW7 act: -0.1; GPR151 activ: 0.3

What do the screens show for `CCc1nc2nc(C)cc(Nc3cccc(F)c3)n2n1`?
TEAD-YAP inh: -1.5; MITF inh: 4.1; FBW7 act: -0.1; GPR151 activ: -0.6

Results for O=C1C2=C(C(c3ccc(Cl)cc3)=NCCN2)C(c2ccccc2)N1c1ccccc1 (stereo not given) ?
TEAD-YAP inh: -0.9; MITF inh: 12.8; FBW7 act: 0.1; GPR151 activ: 0.0

How did Cc1sc2nc(C(C)C)n3c(=O)n(Cc4ccccn4)nc3c2c1C do in these assays?
TEAD-YAP inh: -2.5; MITF inh: -3.0; FBW7 act: -0.1; GPR151 activ: 12.6*; GPR151 confirm: -0.7; GPR119 ag: 1.1

Results for O=C(NC1CCCCC1O)c1ccccc1C(F)(F)F (stereo not given) ?
TEAD-YAP inh: -5.4; MITF inh: 16.1; FBW7 act: 0.3; GPR151 activ: 9.2*; GPR151 confirm: -0.3; GPR119 ag: -10.2

Results for CC(=O)Nc1ccc2nc(CN3CCC(CO)(CCOc4ccccc4)CC3)ccc2c1 ?
TEAD-YAP inh: 6.8; MITF inh: -0.5; FBW7 act: 0.0; GPR151 activ: 0.1

What do the screens show for `O=C(NCc1ccc(N2CCCC2=O)cc1)c1cn(Cc2ccccc2)nn1`?
TEAD-YAP inh: -1.3; MITF inh: 9.2; FBW7 act: 0.0; GPR151 activ: 7.4*; GPR151 confirm: 0.7; GPR119 ag: 6.7

What do the screens show for `C/C(=N\Nc1ccc([N+](=O)[O-])cc1S(=O)(=O)N1CCOCC1)c1cccs1`?
TEAD-YAP inh: 3.9; MITF inh: -8.3; FBW7 act: -0.1; GPR151 activ: 6.3*; GPR151 confirm: -0.1; GPR119 ag: -11.8

Results for CC(Oc1ccc(Br)cc1)C(=O)Nc1cccc([N+](=O)[O-])c1 (stereo not given) ?
TEAD-YAP inh: -8.2; MITF inh: 18.7; FBW7 act: 0.1; GPR151 activ: 6.1*; GPR151 confirm: 1.6; GPR119 ag: -3.0

Results for CCC1CCCCN1S(=O)(=O)c1cc(OC)c(Cl)cc1OC (stereo not given) ?
TEAD-YAP inh: -1.6; MITF inh: 2.9; FBW7 act: 0.0; GPR151 activ: 5.6*; GPR151 confirm: -0.2; GPR119 ag: 7.5

What do the screens show for `COc1ccc(NC(=O)/C(C#N)=C/c2ccc(-c3ccccc3C(=O)O)o2)cc1`?
TEAD-YAP inh: -4.8; MITF inh: -8.7; FBW7 act: 0.0; GPR151 activ: -0.7

How did Cc1ccc2[nH]c3c(c2c1)CCCC3NCc1ccc(F)cc1 (stereo not given) do in these assays?
TEAD-YAP inh: 48.9*; MITF inh: 13.1; FBW7 act: -0.1; GPR151 activ: 14.0*; GPR151 confirm: -0.2; GPR119 ag: -2.2

What do the screens show for `CCOC(=O)C1CCCN(C(=O)c2cccc(-n3c(=S)[nH]c4cc(Cl)ccc4c3=O)c2)C1` (stereo not given)?
TEAD-YAP inh: 0.3; MITF inh: 3.6; FBW7 act: 0.1; GPR151 activ: 6.6*; GPR151 confirm: 0.7; GPR119 ag: 9.5

How did CCC1CN(Cc2nc3ccccc3[nH]2)Cc2cc(OC)ccc2O1 (stereo not given) do in these assays?
TEAD-YAP inh: 1.6; MITF inh: -16.2; FBW7 act: -0.3; GPR151 activ: -1.0

What do the screens show for `Cn1cccc1CC(=O)N/N=C\c1ccncc1`?
TEAD-YAP inh: 4.8; MITF inh: 0.8; FBW7 act: -0.1; GPR151 activ: 1.0

How did COc1ccc([N+](=O)[O-])cc1NC1CCCCC1C (stereo not given) do in these assays?
TEAD-YAP inh: 4.8; MITF inh: 50.4; FBW7 act: 0.0; GPR151 activ: 5.7*; GPR151 confirm: 0.1; GPR119 ag: 0.6

How did Cc1ccc(-c2nc(SCC(=O)O)c3c(=O)n(C)c(=O)n(C)c3n2)cc1 do in these assays?
TEAD-YAP inh: -13.0; MITF inh: -11.0; FBW7 act: 0.0; GPR151 activ: -0.3

What do the screens show for `Cc1ccc(NC(=O)c2nn3c(c2Br)NC(c2cccs2)CC3C(F)(F)F)cc1C` (stereo not given)?
TEAD-YAP inh: -1.3; MITF inh: -0.2; FBW7 act: 0.1; GPR151 activ: 7.1*; GPR151 confirm: 0.1; GPR119 ag: -0.1

How did COc1ccc(CCNc2ncnc3nc(NCCN4CCOCC4)[nH]c23)cc1 do in these assays?
TEAD-YAP inh: 11.0; MITF inh: 7.1; FBW7 act: -0.2; GPR151 activ: 5.6*; GPR151 confirm: 0.8; GPR119 ag: -0.7

What do the screens show for `Cc1noc(C)c1-c1nc(N)c2ncn(Cc3ccc(C(F)(F)F)cc3)c2n1`?
TEAD-YAP inh: -14.8; MITF inh: 12.1; FBW7 act: 0.2; GPR151 activ: 5.8*; GPR151 confirm: -1.2; GPR119 ag: -9.3

What do the screens show for `Cc1nc2c(c(=O)[nH]1)CCN(Cc1ccc3ncccc3c1)C2`?
TEAD-YAP inh: 0.1; MITF inh: 5.4; FBW7 act: 0.1; GPR151 activ: 6.5*; GPR151 confirm: 0.0; GPR119 ag: -2.1

Results for CC(C)(C)NC(=O)CCN1Cc2ccccc2OC(c2ccccc2F)C1 (stereo not given) ?
TEAD-YAP inh: -4.1; MITF inh: -2.1; FBW7 act: 0.0; GPR151 activ: 0.6

Results for CC1=C(C(=O)OCCOc2ccccc2)C(c2cccc(O)c2)C2=C(CC(c3ccccc3)CC2=O)N1 (stereo not given) ?
TEAD-YAP inh: 6.2; MITF inh: 7.9; FBW7 act: 1.8; GPR151 activ: 14.1*; GPR151 confirm: 0.2; GPR119 ag: 7.9

Results for CCCCOc1ccc(-c2nc(SCCC(=O)O)n[nH]2)cc1 ?
TEAD-YAP inh: 15.0; MITF inh: 2.9; FBW7 act: -0.1; GPR151 activ: -7.1

How did CCN1C(=O)[C@H]2[C@H]3[C@H](O)[C@H](O)C/C(=N\OCC(C)C)[C@@H]3CC[C@H]2C1=O do in these assays?
MITF inh: 13.6; FBW7 act: 0.3; GPR151 activ: 6.6*; GPR151 confirm: 0.1; GPR119 ag: 12.0

What do the screens show for `Oc1cccc2ccc(Nc3ccccn3)nc12`?
TEAD-YAP inh: 85.9*; MITF inh: 108.1*; FBW7 act: -0.3; GPR151 activ: 5.1*; GPR151 confirm: -1.2; GPR119 ag: -7.8

Results for O=C(NCc1ccco1)/C(=C\c1ccco1)NC(=O)c1ccc(Br)cc1 ?
TEAD-YAP inh: 2.4; MITF inh: 1.3; FBW7 act: 0.5; GPR151 activ: 1.0

Results for COc1ccc([N+](=O)[O-])cc1NC(=O)c1ccc(C)o1 ?
TEAD-YAP inh: -2.0; MITF inh: 12.7; FBW7 act: 0.1; GPR151 activ: 9.7*; GPR151 confirm: -0.2; GPR119 ag: -6.2
